# From PubChem BioAssay
# Akt phos inh: Akt phosphorylation inhibition. Neuro2A IGF-stimulated pAkt S473 HTRF, 20 min; active compounds read low. AID 651550. 360,000 compounds, 0.32% hits. activity change, % for hits at 50 µM; in the data active means activity change below about -80%; inconclusive means mostly about -51% to -80%; further: on the % scale 0 is the no-effect control and ±100 the full control effect
#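 Single-point screen (50 µM final compound) in Neuro2A cells stimulated 20 min with 6 nM IGF at 37 deg C. After lysis, Ser473-phosphorylated Akt read by HTRF (ex 330 nm, em 615/665 nm) as the 665/615 ratio.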
# RXFP1 agonist: activates the human relaxin receptor RXFP1; AID 2676; Potency, µM (top dose mostly 57.5 µM), without a hit: at the highest dose activation, actives largely listed as activators; 370,000 compounds, 0.3% hits; HEK293T-RXFP1 cAMP TR-FRET, 30 min; response scale: percent of porcine relaxin response, buffer zero; active means well fitted activation curve with a large enough effect; inconclusive means small, poorly fitted or top-dose-only effect; further: potency means the concentration at half of the fitted maximal effect; on the % scale 0 is the no-effect control and ±100 the full control effect; nearly all actives have a fitted effect of over 60% in size
# Target sequence (Q9HBX9 whole entry, looked up): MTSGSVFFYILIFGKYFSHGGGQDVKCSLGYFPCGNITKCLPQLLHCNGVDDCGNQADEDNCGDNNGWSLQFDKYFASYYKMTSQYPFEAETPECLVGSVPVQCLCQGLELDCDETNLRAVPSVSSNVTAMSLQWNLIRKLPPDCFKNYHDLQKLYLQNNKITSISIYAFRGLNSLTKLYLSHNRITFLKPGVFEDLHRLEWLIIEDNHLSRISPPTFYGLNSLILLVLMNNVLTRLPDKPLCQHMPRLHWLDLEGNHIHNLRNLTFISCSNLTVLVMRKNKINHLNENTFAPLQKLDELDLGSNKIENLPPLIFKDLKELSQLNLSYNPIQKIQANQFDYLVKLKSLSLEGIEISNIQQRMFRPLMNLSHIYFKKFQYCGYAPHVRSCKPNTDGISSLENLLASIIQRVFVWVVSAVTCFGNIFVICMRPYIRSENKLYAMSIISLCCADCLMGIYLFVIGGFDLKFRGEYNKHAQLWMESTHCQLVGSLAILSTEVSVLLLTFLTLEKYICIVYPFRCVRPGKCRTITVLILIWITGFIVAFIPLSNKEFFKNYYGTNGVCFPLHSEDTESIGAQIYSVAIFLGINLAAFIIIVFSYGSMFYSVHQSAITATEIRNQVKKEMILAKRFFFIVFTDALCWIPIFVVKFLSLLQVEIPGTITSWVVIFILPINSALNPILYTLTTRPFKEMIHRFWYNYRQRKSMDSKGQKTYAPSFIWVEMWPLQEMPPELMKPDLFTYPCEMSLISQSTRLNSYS
#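 Agonist response is measured as cAMP accumulation in an RXFP1-transfected HEK293T line under PDE4 inhibition. Values are scaled between buffer-only and 29 nM porcine relaxin, and EC50s come from standard Hill equation fits.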
# gsp ag: agonists of gsp mutant (McCune-Albright syndrome); Potency, µM (doses to about 76.9 µM), for the others: at the highest dose activation (cAMP increase), usual class: activators; gsp mutant cells, cAMP HTRF, 30 min; 340,000 compounds, 0.13% hits; active means well fitted activation curve with a large enough effect; inconclusive means small, poorly fitted or top-dose-only effect, or another doubt; inactive means no such curve, though single readings can be large or run the other way; cell line not stated here;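 further: phosphodiesterase inhibitor Ro 20-1724 added with compounds to block cAMP breakdown; potency means the concentration at half of the fitted maximal effect; nearly all actives have a fitted effect of over 60% in size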
#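 Cells in DMEM/10% FBS with G418 were pretreated with compounds in DMSO plus […] (300 uM stock) for 30 min at 37C. cAMP was measured by HTRF (cAMP-d2 plus anti-cAMP antibody-K) after 30 min at room temperature.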
# gsp antagonist: antagonists of gsp mutant (McCune-Albright syndrome); Potency, µM (top dose mostly 76.9 µM), for the others: at the top dose activity change, negative = inhibition, usual class: inhibitors; 340,000 compounds, 0.4% hits; AID 624288; gsp-mutant cells, cAMP HTRF, 30 min; calls by dose curve; cell line not stated here;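 further: intracellular cAMP measured with PDE inhibitor Ro 20-1724 present during compound exposure; potency means the concentration at half of the fitted maximal effect; on the % scale 0 is the no-effect control and ±100 the full control effect; nearly all actives have a fitted effect of over 65% in size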
#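 HTRF cAMP measurement after 30 min RT detection following 30 min, 37C compound treatment alongside […] (added as 300 uM solution) in G418-selected cells seeded at 2000/well and grown 16–24 h.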
# RXFP1 antagonist: RXFP1 (human) relaxin receptor antagonism. Q9HBX9. HEK293-RXFP1, relaxin-stimulated cAMP HTRF, 30 min; active compounds read low. activity change, negative = inhibition, % at 57.5 µM. 350,000 compounds, 0.59% hits;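 active means activity change of -60% or lower, but not beyond a set lower limit; inconclusive means change between -60% and -40%, or beyond the set limit; inactive means change above -40%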; further: on the % scale 0 is the no-effect control and ±100 the full control effect
# Active calls of the source: *; i = inactive; u = inconclusive; x = not tested or not shown; [ ] = another dose, or the depositor's remark. Most compounds without a hit are left out; they make up all but 1.2% or so of the library.
SMILES,Akt phos inh,RXFP1 agonist,gsp ag,gsp antagonist,RXFP1 antagonist
CCCOc1ccc2c(c1)CC[C@@H]1[C@@H]2CC[C@]2(C)C(OC)CC[C@@H]12 (stereo partly specified),x,x,x,x,-10
COCCn1c(=S)[nH]c2cc(C(=O)N3CCc4ccccc4C3)ccc2c1=O,i,1%,-5%[15.4 µM],-10%,-66*
CCOc1ccc(NC(=O)CN2CCN(CC(=O)c3ccc(OCC)cc3)CC2)cc1,i,0%,9%,-4%,-12
CCOC(=O)CSc1nc(C(C)C)nc2sc(C)c(C)c12,i,0%,7%[15.4 µM],-10%,-60*
CCCCn1cnc2sc(-c3ccccc3)cc2c1=O,i,4%,-1%,-13%,-5
O=C1COc2cc(S(=O)(=O)CCC(=O)N3CCN(c4ccccc4)CC3)c(Cl)cc2N1,x,0%,x,x,x
O=C(NNc1nc(=O)c2cccnc2s1)c1ccccc1O,i,16µM*,47%[15.4 µM],21%,13
N#Cc1c(C(F)(F)F)cc(-c2ccc(Cl)cc2)[nH]c1=O,i,4%,24%,35µM*,-10
COc1ccc(N(C(=O)c2ccco2)S(=O)(=O)c2cccs2)cc1,-113%*,1%,7%,-14%,0
COc1ccc2cc(CCNC(=O)C(C)(C)C)c(=O)[nH]c2c1,i,1%,-26%,3%,x
CCn1c(Cl)c(C=O)s/c1=N\S(=O)(=O)c1ccccc1,i,4%,u,-26%,-87*
COc1ccc2[nH]c(S(=O)Cc3ncc(C)c(OC)c3C)nc2n1 (stereo unspecified),x,x,x,x,-28
CCN1CCN(C(=O)CCCCCn2c(=O)[nH]c3cc(C(=O)OC)ccc3c2=O)CC1,i,1%,u,-4%,-3
CC(C)(C)OC(=O)N[C@@H](Cc1ccccc1)c1nnc(S(=O)(=O)Cc2cccc(F)c2)o1,i,1%,6%,10%,-119*
O=C(Cn1ncc2c3ccccc3n(Cc3cccc(Cl)c3)c2c1=O)NC1CCCCCC1,x,7%,x,x,-2
Cc1ccccc1-c1noc(-c2ccc(N3CCN(C)CC3)c([N+](=O)[O-])c2)n1,x,2%,x,x,x
Cc1ccc(OCc2nc3ccccc3n2CCOc2ccc(Cl)cc2)cc1,x,1%,x,x,-7
O=C(c1ccc(CS(=O)c2ccccc2Cl)o1)N1CCN(c2ccccc2F)CC1 (stereo unspecified),x,0%,x,x,-4
Cc1ccccc1Cn1ccn(-c2ccc(F)c(F)c2)c(=O)c1=O,x,u,x,x,6
c1ccc2c(c1)[nH]c1c(NCC3CCCO3)ncnc12 (stereo unspecified),i,1%,-1%,35µM*,-5
Cc1ccc(C(=O)NCc2ccccc2)cc1NC(=O)c1nsc2ccccc12,x,0%,x,x,-24
NC(=S)n1[nH]c(-c2ccc([N+](=O)[O-])cc2)c(N=Nc2cccc([N+](=O)[O-])c2)c1=O,i,-2%,-39%,14µM*,-30
COc1ccc(C(C(=O)NC2CCCC2)N(C(=O)c2ccco2)c2cc3c(cc2C(C)=O)OCO3)cc1OC (stereo unspecified),i,0%,2%[15.4 µM],2%,12
Cc1noc(NS(=O)(=O)c2ccc(NC(=O)c3nn(-c4ccccc4)ccc3=O)cc2)c1C,i,u,14µM*,14%,13
CC(C)=C1C2CCC1C(C(=O)Nc1sc(C)c(-c3ccc(C(C)C)cc3)c1C(N)=O)C2C(=O)O (stereo unspecified),i,0%,0%,32µM*,-3
SMILES,Akt phos inh,RXFP1 agonist,gsp ag,gsp antagonist,RXFP1 antagonist
CC(C)(C)c1cc(=O)[nH]c(SCc2ccccc2)n1,i,0%,-8%[15.4 µM],-1%,-33
COc1ccc(N(Cc2cccs2)C(=O)c2ccc(OCC(C)C)cc2)cc1,x,-4%,x,x,u
CCN1CCC(N(Cc2ccc3c(c2)OCO3)C(=O)Nc2cc(Cl)ccc2C(=O)OC)CC1,x,3%,x,x,-34
COc1ccc(-c2c3c([nH]c(=S)c2C#N)CCC3)cc1,i,32µM*,4.5µM*,17%,16
O=C(CCNS(=O)(=O)c1ccc2c(c1)CCN2C(=O)C1CC1)N1CCN(c2ccc(F)cc2)CC1,x,0%,x,x,x
O=C1NC(=S)SC1=Cc1ccc(Cl)cc1,i,x,22%,28µM*,-19
